# Measurements taken from PubChem BioAssay (EPA / NIEHS).
# Results filed as inconclusive are left out. Active and inactive are the calls of the source. Rule for the calls: active = hit-call score of the fitted dose curve at least 0.9, where 1 is the maximum; inactive = score below 0.9.
# Read-out: Cytochrome P450 2C9 (Homo sapiens) (UniProt P11712)
# Assay: CLD_CYP2C9_48hr: CellzDirect (CLD) Gene Expression Assay for xenobiotic metabolism (CYP2C9) at 48 hours (AID 2283701)
# Description: CLD_48hr is a cell-based, multiplexed-readout assay that uses hepatocyte, a human liver primary cell, with measurements taken at 48 hours after chemical dosing in a 96-well plate.CLD_CYP2C9_48hr is one of 16 assay component(s) measured or calculated from the CLD_48hr assay. It is designed to make measurements of mRNA induction, a form of inducible reporter, as detected with chemiluminescence signals by Quantitative Nuclease Protection Assay (qNPA) technology.Data from the assay component CLD_CYP2C9_48hr was analyzed at the endpoint, CLD_CYP2C9_48hr, in the positive analysis fitting direction relative to DMSO as the negative control and baseline of activity. Using a type of inducible reporter, gain-of-signal activity can be used to understand changes in the reporter gene as they relate to the gene CYP2C9. Furthermore, this assay endpoint can be referred to as a primary readout. To generalize the intended target to other relatable targets, this assay endpoint is annotated to the cyp intended target family, where subfamily is xenobiotic metabolism.
# Human hepatocyte cultures were treated daily for two consecutive days with fresh dosing solutions containing appropriate concentrations of the 320 ToxCast chemicals (chemical identities were blinded to CellzDirect and other ToxCast collaborators), vehicle control (0.2% DMSO), and positive control inducers as summarized in Table 1. Due to the large number of treatment groups and chemicals examined, the ToxCast chemicals were divided into two groups (spanning two independent cultures of hepatocytes from separate donor preparations (Hu778: ToxCast plates 1 and 2; Hu776: ToxCast plates 3 and 4). Each preparation of human hepatocyte cultures was treated with respective vehicle control, medium only control, set of six positive controls/reference chemicals for the five hepatic receptor pathways, and a subset of eight of the ToxCast chemicals (indoxacarb, pyrithiobac-sodium, norflurazon, cyhalofop-butyl, methomyl, thiram, acetochlor, and propiconazole). These replicate data, coupled with internal replicates designed within the blinded ToxCast chemical library, provided additional data to evaluate interindividual differences between hepatocyte preparations and their potential impact on chemical profiles.Cell morphology and integrity were evaluated using phase-contrast microscopy as an indicator of hepatocyte cell health (Tyson & Green, 1987). Cultures for each treatment group (i.e., media, vehicle [0.2% DMSO], positive control inducers [multiple concentrations], and the ToxCast chemicals [multiple concentrations]) were observed and cell morphology was assessed relative to vehicle control cultures at each harvest time point (0, 6, 24, or 48 h). […] Images were evaluated at the conclusion of the study to assess changes in cell integrity and account for the effects of chemical exposure on uncharacteristic changes in concentration-dependent gene expression profiles. The results from these determinations of apparent cytotoxicity were annotated (yes/no) alongside the corresponding qNPA data for reference.At the conclusion of each treatment period, hepatocyte cultures (96-well) were washed with 1 volume of HBSS, lysed by addition of 25 ul ArrayPlate lysis buffer (HTG, Tucson, AZ), and 70 ul/well of Denaturation Oil, denatured by incubation at 95C for 10 min, and frozen at approximately -70C until analysis by nuclease protection assay (qNPA) (Roberts et al., 2007). For qNPA analysis, cell lysates were thawed at 50C for approximately 30 min, qNPA probes were added, and samples were incubated at 95C for 10 min to begin the detection process by denaturing the target RNA, dissociating the duplexes and secondary structure hybridization. At the conclusion of the hybridization period, S1 nuclease reagent was added to each sample to digest all nonprotected nucleotides at 50C for 60-90 min. […]
row,Structure (SMILES),outcome
1,CC(C)(c1ccc(O)cc1)c1ccc(O)cc1,inactive
2,CC1(C)C(C=C(Cl)Cl)C1C(=O)OCc1cccc(Oc2ccccc2)c1 (stereo not drawn),inactive
3,COC(=O)c1ccc(I)cc1S(=O)(=O)NC(=O)Nc1nc(C)nc(OC)n1,inactive
4,COC(=O)c1c(Cl)nn(C)c1S(=O)(=O)NC(=O)Nc1nc(OC)cc(OC)n1,inactive
5,c1ccc(Nc2ccccc2)cc1,inactive
6,CCOC(=O)NCCOc1ccc(Oc2ccccc2)cc1,inactive
7,CCOC(=O)COc1cc(-n2ncc(C(F)(F)F)c(C)c2=O)c(F)cc1Cl,inactive
8,CCCN(CCC)C(=O)SCC,inactive
9,COCCO,inactive
10,CCCCCOC(=O)COc1cc(N2C(=O)C3=C(CCCC3)C2=O)c(F)cc1Cl,inactive
11,CCCN(CCC)c1c([N+](=O)[O-])cc(C(F)(F)F)c(N)c1[N+](=O)[O-],inactive
12,CCCCC(CC)COC(=O)c1ccccc1C(=O)O (stereo not drawn),inactive
13,CCOC(=O)[C@H](C)Oc1ccc(Oc2nc3ccc(Cl)cc3o2)cc1,inactive
14,OB(O)O,inactive
15,CCCCC(CC)CN1C(=O)C2C3C=CC(C3)C2C1=O (stereo not drawn),inactive
16,C#CCOC(=O)[C@@H](C)Oc1ccc(Oc2ncc(Cl)cc2F)cc1,inactive
17,COC(=O)c1cccc(C)c1S(=O)(=O)NC(=O)Nc1nc(OCC(F)(F)F)nc(N(C)C)n1,inactive
18,CCCCCCC(C)OC(=O)COc1nc(F)c(Cl)c(N)c1Cl (stereo not drawn),inactive
